Screening results (PubChem BioAssay)
The list is not random: actives were taken first. Their share in the collection is about 6.7%.
KB-3-1 cytotox = KB-3-1 parental cell cytotoxicity; KB-3-1 viability, CellTiter-Glo ATP luminescence, 72 h; 1.4% of 400,000 active; Potency, µM (series often up to 46.1 µM), most hits filed as cytotoxic; also: % is scaled to controls: 0 for no effect and ±100 for the full control effect; nearly all actives have a fitted effect of over 60% in size
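Screening of KB-3-1 cells (DMEM, 10% FBS, phenol-red free) ran from lowest to highest compound concentration; after 72 h at 37 °C viability was read luminescently and curves fitted.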
PINK1 modulator = modulators of PINK1 expression | PINK1 immunofluorescence, high-content cytometry, 24 h | Potency, µM (highest dose often 76.6 µM), for the others: at the highest dose activation (PINK1 increase), usual class: activators | 0.2% of 410,000 active | AID 624263; active = well fitted activation curve with a large enough effect; inconclusive = small, poorly fitted or top-dose-only effect; cell line not stated here; also: % of control where 0% means no effect; nearly all actives have a fitted effect of over 65% in size
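Readout is PINK1 immunofluorescence, quantified alongside mitochondrial, cell and nuclear markers by laser-scanning microplate cytometry. Cells from a stable line were exposed to compound titrations (5 concentrations) for 24 hours, with CCCP controls.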
MCF10A rerep = DNA re-replication induction in MCF 10a cells; MCF 10A DNA re-replication, Hoechst nuclear intensity, 48 h; Potency, µM (top dose mostly 46.1 µM), for inactives: at the top dose activity, positive = re-replication, hits mostly activators; 2.9% of 350,000 active; also: % of control where 0% means no effect; nearly all actives have a fitted effect of over 50% in size
KB-V1 cytotox = KB-V1 MDR subline cytotoxicity; KB-V1 MDR cells viability, CellTiter-Glo, 72 h; Potency, µM (series often up to 46.1 µM), actives largely listed as cytotoxic; 3.4% of 400,000 active; AID 1347076; also: % is scaled to controls: 0 for no effect and ±100 for the full control effect; nearly all actives have a fitted effect of over 60% in size
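qHTS viability screen in drug-selected KB-V1 MDR cells: 72 h compound treatment at 37 degrees C, ATP luminescence end point.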
SW480 rerep = induces DNA re-replication in SW480 colon adenocarcinoma cells; SW480 DNA re-replication, Hoechst DNA content imaging, 48 h; Potency, µM (doses to about 46.1 µM), inactives show at the highest dose re-replication activation, hits mostly activators; 1.8% of 340,000 active; also: % of control where 0% means no effect; nearly all actives have a fitted effect of over 55% in size
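Per well, 250 cells were exposed to pinned compound for 48 hr. Nuclear DNA was visualised with Hoechst (40 min, 37 C) and total object intensity recorded by fluorescence scanning.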
* marks the source's active call; other numbers are inactive results; i = inactive; ? = inconclusive; . = not tested or not shown; [ ] = remark or other dose. Unless noted, calls follow the shape of the dose curve; as a rule, active = well fitted curve in the direction sought with a large enough effect; inconclusive = small, poorly fitted or top-dose-only effect, or another doubt; inactive = no such curve, though single readings can be large; an effect the other way counts as inactive or inconclusive. Potency is read from the fitted curve at half-maximal effect.

SMILES	KB-3-1 cytotox	PINK1 modulator	MCF10A rerep	KB-V1 cytotox	SW480 rerep
CCNC(=O)C1(C)CCN(C(=O)c2cccc(Cl)c2)C1 (stereo not drawn)	i	-0.3%	.	i	.
CCc1ccc(C=O)cc1	i	.	.	i	.
OC(c1ccccn1)(c1ccccn1)c1ccccn1	i	-1.9%	?	10.3µM*	?
Cc1ccc(C(=O)N/C(=C\c2ccc(-c3ccccc3[N+](=O)[O-])o2)C(=O)NCCN(C)C)cc1	i	0.5%	-2.1%	?	2.91µM*
Nc1nc(SCc2ccccc2)cc(SCc2ccccc2)n1	i	7.4%	8.2µM*	i	7.8%
CCOc1cc2c3c(c1)C(C)CC(C)(C)N3C(=O)C2=O (stereo not drawn)	i	2.4%[38.3 µM]	?	14.6µM*	?
O=C(COC(=O)CSc1ccc(F)cc1)NCc1ccco1	?	-0.6%	-1.2%	?	10.9%
Cn1cc(CCNC(=O)CC2C(=O)NCCN2Cc2cccc(Oc3ccccc3)c2)cn1 (stereo not drawn)	?	4.4%	?	i	25.9µM*
Cc1nnc(Cc2ccco2)c2n[nH]c(C)c12	i	-1.2%	.	i	.
O=C(CCN1C(=O)c2cccc3cccc(c23)C1=O)NC1CCS(=O)(=O)C1 (stereo not drawn)	i	-1.7%	-1.8%	i	-18.4%
CC(NC(=O)Cn1ncc2c3ccccc3n(Cc3ccc(F)cc3)c2c1=O)c1ccccc1 (stereo not drawn)	i	-0.8%	.	i	.
COc1ccc(CC(=O)Nc2c3c(nn2-c2cccc(Cl)c2)CS(=O)(=O)C3)cc1	i	0.4%[38.3 µM]	23.2%	16.4µM*	-4.1%
C=C(C)COc1ccc2c(CC)cc(=O)oc2c1C	?	-1.2%	11.9%	20.6µM*	-3.7%
O=C1c2ccccc2C(=O)N1CC(=O)N1c2ccccc2Sc2ccccc21	i	0.3%[38.3 µM]	-7.1%	i	-2.2%
CCCN(C(=O)/C=C/c1ccc(S(=O)(=O)N(CC)CC)cc1)C1CCS(=O)(=O)C1 (stereo not drawn)	i	1.7%	-4.6%	23.1µM*	-4.7%
COc1ccc(/C=C/C(=O)c2ccc(C(=O)/C=C/c3ccc(OC)c(OC)c3)cc2)cc1OC	?	15.2%	6.51µM*	i	8.2µM*
COc1ccc(CCNc2ncnc3sccc23)cc1OC	?	2.4%	12.2%	?	-5.4%
Cc1onc(-c2c(F)cccc2Cl)c1C(=O)Nc1cccc(Cn2cccn2)c1	i	-4.3%[38.3 µM]	-8.1%	20.6µM*	4.0%
CC(=O)Nc1nc(-c2ccc3c(c2)CC(C)N3C(=O)C2CC2)c(C)s1 (stereo not drawn)	i	-1.3%	26.6%	i	?
CN(Cc1ccccc1)S(=O)(=O)c1ccc(Cl)c(C(=O)NCc2ccncc2)c1	i	-0.1%	19.5%	?	8.4%
Cc1cc(C)c(N=Cc2c(O)n(-c3nccs3)c(=O)c3ccccc23)c(C)c1	i	-0.1%	7.7%	i	15.6%
C/C(=N\Nc1ccc([N+](=O)[O-])cc1)c1ccc(O)cc1	i	-3.7%	14.6µM*	i	23.1µM*
CCOC(=O)c1sc(NS(=O)(=O)c2ccccc2)nc1C	i	-1.9%[38.3 µM]	-1.3%	i	12.7%
CCOC(=O)Cc1nnc2c(Nc3ccc(Cl)cc3)nc3nonc3n12	?	44.7µM*	13µM*	?	10.2%
CC[n+]1ccc(/C=C/c2ccc(N(C)C)cc2)c2ccccc21	1.16µM*	?	4.0%	i	-39.4%
SMILES	KB-3-1 cytotox	PINK1 modulator	MCF10A rerep	KB-V1 cytotox	SW480 rerep
COc1nc(-c2cccs2)cc(-c2ccc(C)cc2)c1C#N	15.8µM*	?	?	11.2µM*	3.98µM*
O=C(N/N=C/c1ccc(-c2ccc([N+](=O)[O-])cc2)o1)[C@H]1C[C@@H]1c1ccccc1	i	?	23.1µM*	i	8.2µM*
N=C1/C(=C/c2ccc(-c3cccc(C(=O)O)c3)o2)C(=O)N=C2SC=C(c3ccccc3)N12	i	1.7%	5.8µM*	i	-2.5%
CCCCCCCN(C(=O)CCl)c1cccc(C)c1	i	?	?	i	2.06µM*
COc1cccc(Cn2c(=O)c(-c3cccs3)nc3cnc(N4CCNCC4)nc32)c1	.	0.4%	.	.	.
Cc1ccc(S(=O)(=O)/N=C(/Nc2ccc([N+](=O)[O-])cc2)c2ccccc2)cc1	?	8.6%	?	?	26.0%
Cc1cc(N2CCCC2)nc2ccc(NC(=S)NC(C)C)cc12	i	4.3%	?	i	?
COc1ccc(NC(=O)C(NC(=O)OC(C)(C)C)C(C)OCc2ccccc2)cc1 (stereo not drawn)	i	?	6.2%	4.11µM*	-1.2%
Cc1[nH]c(C(=O)O)c(C#N)c1C(=O)c1ccccc1	i	2.7%	0.0%	?	-5.1%
CCS(=O)(=O)c1ccc2oc(SCC(=O)NC34CC5CC(CC(C5)C3)C4)nc2c1	i	-3.1%	2.9%	14.6µM*	-3.7%
CCN(CC)S(=O)(=O)c1ccc2c(c1)nc(CCC(=O)Nc1ccc3c(c1)OCO3)n2CC	i	0.4%	2.3%	14.6µM*	-5.0%
Cc1cc(C)c(NC(=O)Cn2nnc(C(=O)NCc3ccc4c(c3)OCO4)c2N)c(C)c1	i	8.2%	11.4%	i	?
Cc1nc(CNS(=O)(=O)c2ccc(F)cc2)cs1	i	1.0%	-15.0%	?	-9.2%
COc1ccc(-n2ncc3c(N4CCN(Cc5ccccc5)CC4)ncnc32)cc1	?	-0.5%	20.6µM*	13µM*	?
O=C1c2ccccc2C(c2nnnn2-c2ccc3c(c2)OCCO3)N1Cc1cccc(F)c1 (stereo not drawn)	i	3.4%	.	?	.
COc1ccc(S(=O)(=O)N2CCN(CC(=O)Nc3ccc(C)c(F)c3)CC2)cc1	i	-1.7%	-2.2%	6.51µM*	-3.6%
Cc1nc(NC(=S)NC(=O)c2cccs2)ccc1Br	?	-2.3%	-1.9%	?	-221.9%
CC(C)Nc1nc(Nc2ccccc2Cl)c2sccc2n1	i	1.5%	.	?	.
CCCCn1c2nc3ccccc3nc2c2c(=O)n(CCC(C)C)cnc21	i	18.7%[38.3 µM]	-4.8%	i	1.6%
Cc1ccc(CCNC(=O)c2ccc(NC(=O)N3CCSc4ccccc43)cc2)cc1	i	0.1%	.	i	.
CN(C)CCNC(=O)c1cccc2nc3cccc(F)c3nc12	4.11µM*	0.0%	?	?	21.6%
O=C1COc2ccc(-c3cc(-c4ccccc4)c4c(n3)-c3cc(Cl)ccc3OC4)cc2N1	i	0.6%	.	i	.
COCCCNC(=S)N1CCN(c2ccc([N+](=O)[O-])cc2)CC1	?	1.1%	2.6%	16.4µM*	-4.5%
CCn1c(=O)c(C(=O)NCc2ccc(Cl)cc2)c(O)c2ccccc21	i	16.5%	0.581µM*	i	-51.9%
O=C(CN(Cc1cccs1)S(=O)(=O)c1ccc(S(=O)(=O)NC2CCCCC2)cc1)Nc1ccccc1	?	-0.6%	?	13µM*	29.4%
